# According to paper PMC7819943, “Rice protein-binding microarrays: a tool to detect cis-acting elements near promoter regions in rice”:
# In all, about 35,000 sequences were measured (“fluorescence intensity (a.u.)”: median about 10,000, highest 2% from about 52,000 on). For the sample, the highest values were picked, then their nearest neighbours and some sequences at random.
# Molecular target: T1, OsWOX13 (Oryza sativa, UniProt Q5QMM3 1-267)
# T1 sequence: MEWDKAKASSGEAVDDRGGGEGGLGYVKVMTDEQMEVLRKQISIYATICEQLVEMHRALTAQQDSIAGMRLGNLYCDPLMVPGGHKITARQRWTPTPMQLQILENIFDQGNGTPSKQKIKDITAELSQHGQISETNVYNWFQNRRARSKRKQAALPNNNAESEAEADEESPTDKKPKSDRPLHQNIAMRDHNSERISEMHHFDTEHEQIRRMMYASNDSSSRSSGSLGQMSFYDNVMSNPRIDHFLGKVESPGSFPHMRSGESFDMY
# Test: protein-binding microarray (RPBM); PBS, 2% BSA, 51.3 ng/ul salmon testes DNA, 50 uM zinc acetate, 200 nM TF, 25 C, 1 h; high values mean tight binding
# Conditions: protein: recombinant; tags: N-terminal polyhistidine and DsRed monomer fusion (pET32a); label: CyDye5-dUTP incorporated in the synthesized complementary strand; 3' TTTTT single-stranded linker to array surface; dsDNA, one strand shown
# Summary of the method: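 For the binding signal, per-feature fluorescence intensity was read in arbitrary units on an Axon 4000B scanner. Before scanning, a 2% BSA-blocked custom Agilent array made double-stranded with Cy5-dUTP was washed after 1 h at 25 °C with 200 nM protein and 50 µM zinc acetate. The proteins were Ni–NTA-purified transcription factors with N-terminal polyhistidine and DsRed fusions, expressed in E. coli BL21-CodonPlus.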
row,Sequence,binding signal
1,GGAATTGGTAACAGCAAGCTTAACAGAGAAAGGTAGTCGACGGAGTCACCTAGTGCAG,8350 fluorescence intensity (a.u.)
2,GTTGATTGGGTAAATCATATGATCGTAATGTATTGTGAATCGGAGTCACCTAGTGCAG,64600 fluorescence intensity (a.u.)
3,TTAATTGTAAGTTTAACTATTGCTACTTCGCTTGCAGCGTCGGAGTCACCTAGTGCAG,13600 fluorescence intensity (a.u.)
4,TTAGTGCTTAAATGATTAATCTATGGTCTAAATTATCTTTCGGAGTCACCTAGTGCAG,7610 fluorescence intensity (a.u.)
5,AATAATGAATTTAAAATAAAATAAAACTGCATGCAAGCGACGGAGTCACCTAGTGCAG,5650 fluorescence intensity (a.u.)
6,CTGATTGATTCGTAATAGTAGAATAGGACATGTTACCATACGGAGTCACCTAGTGCAG,64500 fluorescence intensity (a.u.)
7,CTGAAATTGAAGTTAAATGCTACTAGTAATAATTGTACTACGGAGTCACCTAGTGCAG,30100 fluorescence intensity (a.u.)
8,GGGGCAAATTGGTCTTGTCATGAAAGCTAAAAGCCAAAGGCGGAGTCACCTAGTGCAG,4730 fluorescence intensity (a.u.)
9,GAGATTGATTGCATATCAGAAGTAAATGATTTCAACAGATCGGAGTCACCTAGTGCAG,54400 fluorescence intensity (a.u.)
10,ATGGACTATTAAATTGACTATAAATGATTTGGAGCTAGTACGGAGTCACCTAGTGCAG,22200 fluorescence intensity (a.u.)
11,TCCTCAATTAATTGCTGATCCTAATGCAGAGTTTCAGGTGCGGAGTCACCTAGTGCAG,35500 fluorescence intensity (a.u.)
12,TTGGAGATGATTGATTGGAAATCTTCTTCCAGTCTCCTCTCGGAGTCACCTAGTGCAG,61700 fluorescence intensity (a.u.)
13,GAAATTAATTTTAATAGTGTTTTCATATTATTTCCATGCGCGGAGTCACCTAGTGCAG,46500 fluorescence intensity (a.u.)
14,GAGTAATTACTAATTAGCTGGTACACTCAATCCAGTACGGCGGAGTCACCTAGTGCAG,59000 fluorescence intensity (a.u.)
15,TTTTCCATCACATTAACCTGTCATACACACAAAACTTTTCCGGAGTCACCTAGTGCAG,4820 fluorescence intensity (a.u.)
16,GCCTGATTAATTGATTAATTCTCCAGCTGCATCACATTGACGGAGTCACCTAGTGCAG,63700 fluorescence intensity (a.u.)
17,AAAATTAAATTGATGGTATTACTAGCATTAATTAGCCACTCGGAGTCACCTAGTGCAG,62800 fluorescence intensity (a.u.)
18,GCTCGATTGGATAATTCTTCTGCATAACTAGCCAGTGGAGCGGAGTCACCTAGTGCAG,26800 fluorescence intensity (a.u.)
19,GGTGATTAGACCGGTGATCTATACCGGTCAGACCGATAGCCGGAGTCACCTAGTGCAG,47800 fluorescence intensity (a.u.)
20,ATTCATATAATTTGTATCACCTCAATAATAATTGGTATCACGGAGTCACCTAGTGCAG,14700 fluorescence intensity (a.u.)
21,TTAAATATAGTTAATTAAACTAGCTAGCTCCTCCGATCCTCGGAGTCACCTAGTGCAG,12800 fluorescence intensity (a.u.)
22,CCAATCCACAACATAACCATCAATCATTCATTGACGCAAGCGGAGTCACCTAGTGCAG,4680 fluorescence intensity (a.u.)
23,AGTGACCTCAATTGATCATTCCCTCATCCTTTAGTCAAGCCGGAGTCACCTAGTGCAG,3990 fluorescence intensity (a.u.)

row,Sequence,binding signal
1,TCGTTGTAATAATTTGATTTCTTTTGCAGACGGTCTTTATCGGAGTCACCTAGTGCAG,5300 fluorescence intensity (a.u.)
2,CAATATTCTTTGACAGCTTCGATTGACATCTCACCTTATGCGGAGTCACCTAGTGCAG,9220 fluorescence intensity (a.u.)
3,TTATTCAGATAATTTGATGATGATGAAAGCAGAAGCTTTGCGGAGTCACCTAGTGCAG,8570 fluorescence intensity (a.u.)
4,GCTCCGGCGAGGCGAGGTCGGAGATCCCACCGCCGTGTCGCGGAGTCACCTAGTGCAG,65500 fluorescence intensity (a.u.)
5,ATTTAGACAGGTTCCAACCTCCTTGATAACAGTTAAAACCCGGAGTCACCTAGTGCAG,7950 fluorescence intensity (a.u.)
6,AGGAGAAACAATTTGCAATCATCACATTGTTTAAAGAGATCGGAGTCACCTAGTGCAG,5330 fluorescence intensity (a.u.)
7,CAACTATTATATAAATTGGCTATTATATTAGCTATAGATGCGGAGTCACCTAGTGCAG,11400 fluorescence intensity (a.u.)
8,CTCAGATTTGATCAGTGGTAATTTCTCATGTAATCTCATTCGGAGTCACCTAGTGCAG,10500 fluorescence intensity (a.u.)
9,GTTAACTGAATATTATATCGAAGAAAACTTGCATTTCAGACGGAGTCACCTAGTGCAG,7980 fluorescence intensity (a.u.)
10,TTATATTAATTGATGGTCATTATTGTTGGAGATTATATTGCGGAGTCACCTAGTGCAG,60800 fluorescence intensity (a.u.)
11,CTATTGATTTCTGCTGCTACTTTTCTATACTGTATTTTGTCGGAGTCACCTAGTGCAG,15500 fluorescence intensity (a.u.)
12,ATTGATTGTAGCCAAAATAAATTTTACTAAATTTTGCCAACGGAGTCACCTAGTGCAG,32500 fluorescence intensity (a.u.)
13,ACTTGTAGTAATTTAATTTGAAATTCTGTTCTTGCCTCTGCGGAGTCACCTAGTGCAG,6760 fluorescence intensity (a.u.)
14,CTATATCTTGATGCTTTGTTGATTAGTACCATGGATTGGCCGGAGTCACCTAGTGCAG,6900 fluorescence intensity (a.u.)
15,CACCATTGCATGATTGCATCTGCATCACTGCATGCCAACGCGGAGTCACCTAGTGCAG,5680 fluorescence intensity (a.u.)
16,TCAAACTTACATAATTTACATGCCATGTTATCCAATATGCCGGAGTCACCTAGTGCAG,11100 fluorescence intensity (a.u.)
17,ATAATTGATAATGAAGACCAAGGAAATGCTTCTTTGGTCCCGGAGTCACCTAGTGCAG,54300 fluorescence intensity (a.u.)
18,TTACATTAGCAATTGATTGCTCTTATTTGACCATGATGTTCGGAGTCACCTAGTGCAG,31500 fluorescence intensity (a.u.)
19,TATTTTGGACCCATGATAGATTGATTTAGAACATGCGGAGCGGAGTCACCTAGTGCAG,11400 fluorescence intensity (a.u.)
20,AGTCAGCTGATTTAAATATAAACAGGGGTAAGAATTTAAGCGGAGTCACCTAGTGCAG,15000 fluorescence intensity (a.u.)
21,TTATATTGATTTTCGTATGATTTTGGACACATAAGTACCTCGGAGTCACCTAGTGCAG,38200 fluorescence intensity (a.u.)
22,AAATGAGATGACAATGATGATGATGATGGTTTCATCACCCCGGAGTCACCTAGTGCAG,4620 fluorescence intensity (a.u.)
23,CTTTATTGATTGAGAGGAACTATCTACCTCTGTAATGACACGGAGTCACCTAGTGCAG,39200 fluorescence intensity (a.u.)
